# Assay results published in the supplement of paper PMC12282887.
# ± gives the standard deviation of the averaged measurements.
# Key:
# Experiment in all cases: promoter activity interaction Z-score (Lux/OD deviation from empty-vector control); higher = stronger promoter induction by the compound
# [1] = tested on: E. coli BW25113 acrABp lux reporter
# Summary of the method: (§1)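 OD600 and luminescence of E. coli BW25113 reporter cultures (40 µl LB Lennox, 384-well plates, 37°C) were measured every 30 min for 12 h. Integration ran over 0–8 h for wild type or 1–9 h for deletion strains, and wells with growth below 10% of the median were dropped. The score is the Z-transformed residual of growth-normalised luminescence fitted against a control.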
# [2] = tested on: E. coli BW25113 micFp lux reporter
# Summary of the method: as §1
# [3] = tested on: E. coli BW25113 ompFp lux reporter
# Summary of the method: as §1
# [4] = tested on: E. coli BW25113 robp lux reporter
# Summary of the method: as §1
# [5] = tested on: E. coli BW25113 soxSp lux reporter
# Summary of the method: as §1
# [6] = tested on: E. coli BW25113 tolCp lux reporter
# Summary of the method: as §1
# [7] = 7 µg/ml, genetic background: wild type
# [8] = 7 µg/ml, genetic background: ΔmarA
# [9] = 7 µg/ml, genetic background: Δrob
# [10] = 7 µg/ml, genetic background: ΔsoxS
# [11] = 14 µg/ml, genetic background: wild type
# [12] = 14 µg/ml, genetic background: ΔmarA
# [13] = 14 µg/ml, genetic background: Δrob
# [14] = 14 µg/ml, genetic background: ΔsoxS
# [15] = 28 µg/ml, genetic background: wild type
# [16] = 28 µg/ml, genetic background: ΔmarA
# [17] = 28 µg/ml, genetic background: Δrob
# [18] = 28 µg/ml, genetic background: ΔsoxS
# [19] = 56.1 µg/ml, genetic background: wild type
# [20] = 56.1 µg/ml, genetic background: ΔmarA
# [21] = 56.1 µg/ml, genetic background: Δrob
# [22] = 56.1 µg/ml, genetic background: ΔsoxS
structure (smiles),measurement,setting,value
COc1cc(NS(=O)(=O)c2ccc(N)cc2)ncn1 [Sulfamonomethoxine],promoter activity interaction Z-score,[1]; [7],-0.0629 ± 0.12
same,promoter activity interaction Z-score,[1]; [8],-0.0827 ± 0.19
same,promoter activity interaction Z-score,[1]; [9],-0.194 ± 0.069
same,promoter activity interaction Z-score,[1]; [10],-0.131 ± 0.45
same,promoter activity interaction Z-score,[1]; [11],-0.0954 ± 0.051
same,promoter activity interaction Z-score,[1]; [12],0.444 ± 0.69
same,promoter activity interaction Z-score,[1]; [13],0.0478 ± 0.2
same,promoter activity interaction Z-score,[1]; [14],-0.102 ± 0.4
same,promoter activity interaction Z-score,[1]; [15],0.289 ± 0.03
same,promoter activity interaction Z-score,[1]; [16],0.686 ± 0.39
same,promoter activity interaction Z-score,[1]; [17],0.139 ± 0.014
same,promoter activity interaction Z-score,[1]; [18],-0.0503 ± 0.27
same,promoter activity interaction Z-score,[1]; [19],0.594 ± 0.059
same,promoter activity interaction Z-score,[1]; [20],1.43 ± 0.56
same,promoter activity interaction Z-score,[1]; [21],1.32 ± 0.6
same,promoter activity interaction Z-score,[1]; [22],0.654 ± 0.63
same,promoter activity interaction Z-score,[2]; [7],-0.11 ± 0.081
same,promoter activity interaction Z-score,[2]; [8],-0.104 ± 0.066
same,promoter activity interaction Z-score,[2]; [9],0.00985 ± 0.087
same,promoter activity interaction Z-score,[2]; [10],-0.0124 ± 0.09
same,promoter activity interaction Z-score,[2]; [11],0.129 ± 0.024
same,promoter activity interaction Z-score,[2]; [12],-0.112 ± 0.13
same,promoter activity interaction Z-score,[2]; [13],-0.0554 ± 0.081
same,promoter activity interaction Z-score,[2]; [14],0.0346 ± 0.00076
same,promoter activity interaction Z-score,[2]; [15],-0.113 ± 0.28
same,promoter activity interaction Z-score,[2]; [16],0.0381 ± 0.13
same,promoter activity interaction Z-score,[2]; [17],-0.0788 ± 0.15
same,promoter activity interaction Z-score,[2]; [18],-0.00695 ± 0.03
same,promoter activity interaction Z-score,[2]; [19],0.345 ± 0.27
same,promoter activity interaction Z-score,[2]; [20],-0.0779 ± 0.035
same,promoter activity interaction Z-score,[2]; [21],0.446 ± 0.3
same,promoter activity interaction Z-score,[2]; [22],0.145 ± 0.15
same,promoter activity interaction Z-score,[3]; [7],0.897 ± 1
same,promoter activity interaction Z-score,[3]; [8],0.44 ± 0.78
same,promoter activity interaction Z-score,[3]; [9],0.229 ± 0.2
same,promoter activity interaction Z-score,[3]; [10],0.152 ± 0.17
same,promoter activity interaction Z-score,[3]; [11],0.907 ± 0.69
same,promoter activity interaction Z-score,[3]; [12],0.36 ± 0.52
same,promoter activity interaction Z-score,[3]; [13],0.708 ± 0.82
same,promoter activity interaction Z-score,[3]; [14],0.102 ± 0.078
same,promoter activity interaction Z-score,[3]; [15],1.05 ± 0.98
same,promoter activity interaction Z-score,[3]; [16],1.11 ± 0.74
same,promoter activity interaction Z-score,[3]; [17],0.731 ± 0.18
same,promoter activity interaction Z-score,[3]; [18],0.341 ± 0.13
same,promoter activity interaction Z-score,[3]; [19],2.04 ± 0.99
same,promoter activity interaction Z-score,[3]; [20],2.09 ± 0.78
same,promoter activity interaction Z-score,[3]; [21],2.95 ± 1.7
same,promoter activity interaction Z-score,[3]; [22],1.94 ± 0.43
same,promoter activity interaction Z-score,[4]; [7],1.09 ± 0.49
same,promoter activity interaction Z-score,[4]; [8],0.0134 ± 0.083
same,promoter activity interaction Z-score,[4]; [9],-0.027 ± 0.51
same,promoter activity interaction Z-score,[4]; [10],-0.114 ± 0.21
same,promoter activity interaction Z-score,[4]; [11],1.2 ± 0.46
same,promoter activity interaction Z-score,[4]; [12],-0.0907 ± 0.34
same,promoter activity interaction Z-score,[4]; [13],0.416 ± 0.81
same,promoter activity interaction Z-score,[4]; [14],-0.326 ± 0.46
same,promoter activity interaction Z-score,[4]; [15],0.911 ± 0.12
same,promoter activity interaction Z-score,[4]; [16],1.16 ± 0.43
same,promoter activity interaction Z-score,[4]; [17],0.643 ± 0.1
same,promoter activity interaction Z-score,[4]; [18],0.227 ± 0.12
same,promoter activity interaction Z-score,[4]; [19],2 ± 0.41
same,promoter activity interaction Z-score,[4]; [20],2.2238 ± 0.0018
same,promoter activity interaction Z-score,[4]; [21],1.45 ± 0.23
same,promoter activity interaction Z-score,[4]; [22],1.99 ± 0.18
same,promoter activity interaction Z-score,[5]; [7],-0.238 ± 0.08
same,promoter activity interaction Z-score,[5]; [8],-0.23 ± 0.096
same,promoter activity interaction Z-score,[5]; [9],-0.34 ± 0.09
same,promoter activity interaction Z-score,[5]; [10],-0.327 ± 0.54
same,promoter activity interaction Z-score,[5]; [11],-0.126 ± 0.13
same,promoter activity interaction Z-score,[5]; [12],-0.374 ± 0.052
same,promoter activity interaction Z-score,[5]; [13],-0.287 ± 0.064
same,promoter activity interaction Z-score,[5]; [14],-0.322 ± 0.51
same,promoter activity interaction Z-score,[5]; [15],-0.403 ± 0.15
same,promoter activity interaction Z-score,[5]; [16],-0.289 ± 0.029
same,promoter activity interaction Z-score,[5]; [17],-0.503 ± 0.07
same,promoter activity interaction Z-score,[5]; [18],-0.224 ± 0.42
same,promoter activity interaction Z-score,[5]; [19],-0.28 ± 0.14
same,promoter activity interaction Z-score,[5]; [20],-0.0803 ± 0.1
same,promoter activity interaction Z-score,[5]; [21],-0.502 ± 0.17
same,promoter activity interaction Z-score,[5]; [22],-0.113 ± 0.36
same,promoter activity interaction Z-score,[6]; [7],-0.23 ± 0.84
same,promoter activity interaction Z-score,[6]; [8],0.608 ± 0.35
same,promoter activity interaction Z-score,[6]; [9],0.27 ± 0.051
same,promoter activity interaction Z-score,[6]; [10],-0.223 ± 1.2
same,promoter activity interaction Z-score,[6]; [11],1.12 ± 0.49
same,promoter activity interaction Z-score,[6]; [12],-0.382 ± 0.79
same,promoter activity interaction Z-score,[6]; [13],-0.826 ± 0.66
same,promoter activity interaction Z-score,[6]; [14],0.183 ± 1.1
same,promoter activity interaction Z-score,[6]; [15],-0.0377 ± 0.24
same,promoter activity interaction Z-score,[6]; [16],1.63 ± 0.99
same,promoter activity interaction Z-score,[6]; [17],-0.142 ± 0.15
same,promoter activity interaction Z-score,[6]; [18],0.453 ± 0.22
same,promoter activity interaction Z-score,[6]; [19],0.726 ± 1
same,promoter activity interaction Z-score,[6]; [20],0.457 ± 1.5
same,promoter activity interaction Z-score,[6]; [21],-0.189 ± 0.24
same,promoter activity interaction Z-score,[6]; [22],0.283 ± 0.55
